Experimental data taken from the supplement of paper PMC10849652.
Of roughly 8,800 targets only a part is listed; those with a hit were picked by preference. About 0.5% of all pairs of compound and target were hits. Values without a mark were called inactive.

Assays:
Assay in all cases: log2 fold change, soluble protein after heating vs DMSO (PISA); higher = thermal stabilisation; K562 lysate, 10 uM; active = over 0.2 and 3.5 SD of the protein, either way, in both replicates (recomputed)
erlotinib = compound: C#Cc1cccc(Nc2ncnc3cc(OCCOC)c(OCCOC)cc23)c1 [erlotinib]
How it was run: (§1)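 K562 pellets were dounce-homogenised in PBS pH 7.4 with 1 mM MgCl2, and the crude extract at 1 mg/mL protein was treated with 10 μM compound for 30 min. Aliquots were heated for 3 min across 48°C-58°C, pooled, and brought to 0.5% NP-40 at 4°C; soluble protein was the supernatant after 21,000xg for 90 min. Soluble protein was quantified by TMTpro 16plex LC-MS/MS with channel sums equalised, and reported as log2 fold change in thermal stability against DMSO controls, with values from duplicates.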

[1] = compound: C/C(=N\NC(=O)C1=CC(=CC=C1)S(=O)(=O)N2CCOCC2)/C3=C(C=CC(=C3)Cl)O
How it was run: as §1

[2] = compound: C1=CC(=CC=C1C2=NC3=C(N2)C=C(C=C3)C(=O)N)OC4=CC=C(C=C4)Cl
How it was run: as §1

[3] = compound: C1=CC2=C(C=CC(=C2)/C=C\3/C(=O)NC(=NCC4=CC=CS4)S3)N=C1
How it was run: as §1

[4] = compound: C1=CC2=NC=CN=C2C=C1/C=C/3\C(=O)NC(=O)S3
How it was run: as §1

[5] = compound: C1=CC=C(C=C1)C2=NC(=C(N2)C3=CC=NC=C3)C4=CC(=C(C=C4)Cl)O
How it was run: as §1

[6] = compound: C1=CC=C2C(=C1)C3=NNC4=CC=CC(=C43)C2=O
How it was run: as §1

[7] = compound: C1CCN(C1)C(=O)NC2=CC=CC(=C2)NC3=NC=C(C(=N3)NCCC4=CN=CN4)Br
How it was run: as §1

[8] = compound: C1CN(CCC1(CC2=CC=C(C=C2)Cl)N)C3=NC=NC4=C3C=CN4
How it was run: as §1

IRAK-1-4 Inhibitor I = compound: C1COCCN1CCN2C3=CC=CC=C3N=C2NC(=O)C4=CC(=CC=C4)[N+](=O)[O-] [IRAK-1-4 Inhibitor I]
How it was run: as §1

Chain of UniProt Q9Y3B4 (Q9Y3B4 whole entry, looked up): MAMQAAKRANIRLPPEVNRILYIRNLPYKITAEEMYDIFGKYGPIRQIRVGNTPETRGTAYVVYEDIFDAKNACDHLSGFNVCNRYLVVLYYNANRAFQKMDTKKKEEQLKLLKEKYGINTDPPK
Chain of UniProt Q13043 (Q13043 whole entry, looked up): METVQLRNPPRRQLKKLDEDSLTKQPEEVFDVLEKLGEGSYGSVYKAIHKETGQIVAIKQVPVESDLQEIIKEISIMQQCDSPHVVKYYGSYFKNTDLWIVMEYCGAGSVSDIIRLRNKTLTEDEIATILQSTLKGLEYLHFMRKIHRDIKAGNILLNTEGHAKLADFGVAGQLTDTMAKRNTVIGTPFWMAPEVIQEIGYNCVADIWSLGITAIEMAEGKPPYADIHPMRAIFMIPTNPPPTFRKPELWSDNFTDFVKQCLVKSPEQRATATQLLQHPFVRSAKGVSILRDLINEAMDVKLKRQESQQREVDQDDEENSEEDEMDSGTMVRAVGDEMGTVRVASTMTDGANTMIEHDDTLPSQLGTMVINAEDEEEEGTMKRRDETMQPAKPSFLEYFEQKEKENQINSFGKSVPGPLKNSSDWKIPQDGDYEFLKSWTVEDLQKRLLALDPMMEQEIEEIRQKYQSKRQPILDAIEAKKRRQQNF
Chain of UniProt P41440 (P41440 whole entry, looked up): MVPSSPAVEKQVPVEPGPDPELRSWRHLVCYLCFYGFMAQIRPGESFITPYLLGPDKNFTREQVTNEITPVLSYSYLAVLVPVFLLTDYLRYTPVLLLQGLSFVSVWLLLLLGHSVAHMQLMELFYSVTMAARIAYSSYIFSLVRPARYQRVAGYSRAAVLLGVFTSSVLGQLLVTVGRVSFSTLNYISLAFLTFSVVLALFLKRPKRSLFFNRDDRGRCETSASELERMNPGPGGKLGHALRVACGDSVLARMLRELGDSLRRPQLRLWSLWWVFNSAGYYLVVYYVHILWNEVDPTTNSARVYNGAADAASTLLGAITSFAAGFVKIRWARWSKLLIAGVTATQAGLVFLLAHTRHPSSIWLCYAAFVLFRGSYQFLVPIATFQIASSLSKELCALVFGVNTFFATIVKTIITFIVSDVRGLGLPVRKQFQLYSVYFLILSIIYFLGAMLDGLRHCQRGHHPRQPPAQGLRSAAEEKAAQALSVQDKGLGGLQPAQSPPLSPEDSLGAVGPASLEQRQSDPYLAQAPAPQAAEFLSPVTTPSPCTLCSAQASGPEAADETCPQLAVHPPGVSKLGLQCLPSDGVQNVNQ
Chain of UniProt Q13586 (Q13586 whole entry, looked up): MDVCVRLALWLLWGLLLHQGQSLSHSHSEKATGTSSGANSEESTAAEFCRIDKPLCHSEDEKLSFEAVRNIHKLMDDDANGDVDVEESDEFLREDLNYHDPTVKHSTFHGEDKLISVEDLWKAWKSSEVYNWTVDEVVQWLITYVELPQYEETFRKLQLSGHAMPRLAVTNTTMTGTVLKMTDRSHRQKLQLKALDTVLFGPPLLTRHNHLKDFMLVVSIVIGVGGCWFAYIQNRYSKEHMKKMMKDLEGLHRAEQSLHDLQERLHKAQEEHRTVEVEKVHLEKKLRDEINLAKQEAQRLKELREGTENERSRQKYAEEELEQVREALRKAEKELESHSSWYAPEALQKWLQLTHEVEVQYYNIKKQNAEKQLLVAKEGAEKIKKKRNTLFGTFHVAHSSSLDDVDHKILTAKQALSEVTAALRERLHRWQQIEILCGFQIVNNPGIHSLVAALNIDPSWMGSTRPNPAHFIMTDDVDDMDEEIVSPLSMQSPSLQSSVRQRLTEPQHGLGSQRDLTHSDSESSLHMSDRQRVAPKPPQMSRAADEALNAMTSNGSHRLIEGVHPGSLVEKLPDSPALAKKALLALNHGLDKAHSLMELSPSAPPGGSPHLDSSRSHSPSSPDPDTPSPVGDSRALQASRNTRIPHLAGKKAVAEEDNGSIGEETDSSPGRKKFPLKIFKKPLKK
Chain of UniProt O00161 (O00161 whole entry, looked up): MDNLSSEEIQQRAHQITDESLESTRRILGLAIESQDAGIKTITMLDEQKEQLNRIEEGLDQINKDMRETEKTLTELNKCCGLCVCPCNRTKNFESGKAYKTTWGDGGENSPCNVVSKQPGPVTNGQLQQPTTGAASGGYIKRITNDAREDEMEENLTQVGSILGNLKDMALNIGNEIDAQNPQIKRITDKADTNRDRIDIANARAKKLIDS
Chain of UniProt Q96SB8 (Q96SB8 whole entry, looked up): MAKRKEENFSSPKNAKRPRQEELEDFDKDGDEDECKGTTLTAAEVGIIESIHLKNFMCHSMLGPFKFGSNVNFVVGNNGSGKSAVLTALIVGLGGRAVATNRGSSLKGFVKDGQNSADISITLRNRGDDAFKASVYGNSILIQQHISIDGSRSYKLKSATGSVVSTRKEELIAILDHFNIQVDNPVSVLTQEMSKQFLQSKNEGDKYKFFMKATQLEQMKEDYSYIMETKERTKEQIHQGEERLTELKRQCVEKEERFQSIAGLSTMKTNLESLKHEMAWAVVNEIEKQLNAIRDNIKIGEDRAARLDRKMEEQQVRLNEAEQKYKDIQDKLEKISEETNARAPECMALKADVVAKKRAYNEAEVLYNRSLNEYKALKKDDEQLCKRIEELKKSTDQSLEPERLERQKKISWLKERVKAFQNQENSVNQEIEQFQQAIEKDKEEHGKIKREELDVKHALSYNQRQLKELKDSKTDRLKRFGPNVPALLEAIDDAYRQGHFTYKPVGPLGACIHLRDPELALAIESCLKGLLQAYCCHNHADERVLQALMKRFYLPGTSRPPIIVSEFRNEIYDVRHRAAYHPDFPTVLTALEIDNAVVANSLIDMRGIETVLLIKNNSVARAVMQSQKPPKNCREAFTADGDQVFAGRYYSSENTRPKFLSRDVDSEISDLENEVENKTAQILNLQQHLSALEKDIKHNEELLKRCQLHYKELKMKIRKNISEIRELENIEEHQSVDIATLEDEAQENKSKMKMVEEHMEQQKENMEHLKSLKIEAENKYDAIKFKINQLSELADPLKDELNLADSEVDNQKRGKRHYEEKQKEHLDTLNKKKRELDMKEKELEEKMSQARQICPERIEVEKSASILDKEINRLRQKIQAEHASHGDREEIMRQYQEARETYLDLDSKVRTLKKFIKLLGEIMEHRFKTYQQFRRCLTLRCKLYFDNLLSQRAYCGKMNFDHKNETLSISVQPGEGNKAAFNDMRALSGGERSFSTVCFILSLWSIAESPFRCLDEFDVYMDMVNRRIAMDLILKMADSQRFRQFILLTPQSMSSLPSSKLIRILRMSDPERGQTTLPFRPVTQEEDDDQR
Chain of UniProt Q14849 (Q14849 whole entry, looked up): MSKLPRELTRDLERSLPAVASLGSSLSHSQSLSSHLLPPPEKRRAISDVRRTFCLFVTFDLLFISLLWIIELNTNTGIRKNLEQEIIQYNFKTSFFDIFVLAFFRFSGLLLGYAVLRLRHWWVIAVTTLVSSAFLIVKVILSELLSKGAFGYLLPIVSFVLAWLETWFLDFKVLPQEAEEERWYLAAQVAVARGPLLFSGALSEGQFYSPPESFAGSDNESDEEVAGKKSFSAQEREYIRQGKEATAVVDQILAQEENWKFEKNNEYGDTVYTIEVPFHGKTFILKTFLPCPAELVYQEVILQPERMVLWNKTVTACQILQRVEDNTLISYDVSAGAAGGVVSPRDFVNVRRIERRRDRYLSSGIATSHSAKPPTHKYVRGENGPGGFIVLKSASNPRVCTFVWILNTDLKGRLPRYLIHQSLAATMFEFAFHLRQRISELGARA
Chain of UniProt Q9UQE7 (Q9UQE7 whole entry, looked up): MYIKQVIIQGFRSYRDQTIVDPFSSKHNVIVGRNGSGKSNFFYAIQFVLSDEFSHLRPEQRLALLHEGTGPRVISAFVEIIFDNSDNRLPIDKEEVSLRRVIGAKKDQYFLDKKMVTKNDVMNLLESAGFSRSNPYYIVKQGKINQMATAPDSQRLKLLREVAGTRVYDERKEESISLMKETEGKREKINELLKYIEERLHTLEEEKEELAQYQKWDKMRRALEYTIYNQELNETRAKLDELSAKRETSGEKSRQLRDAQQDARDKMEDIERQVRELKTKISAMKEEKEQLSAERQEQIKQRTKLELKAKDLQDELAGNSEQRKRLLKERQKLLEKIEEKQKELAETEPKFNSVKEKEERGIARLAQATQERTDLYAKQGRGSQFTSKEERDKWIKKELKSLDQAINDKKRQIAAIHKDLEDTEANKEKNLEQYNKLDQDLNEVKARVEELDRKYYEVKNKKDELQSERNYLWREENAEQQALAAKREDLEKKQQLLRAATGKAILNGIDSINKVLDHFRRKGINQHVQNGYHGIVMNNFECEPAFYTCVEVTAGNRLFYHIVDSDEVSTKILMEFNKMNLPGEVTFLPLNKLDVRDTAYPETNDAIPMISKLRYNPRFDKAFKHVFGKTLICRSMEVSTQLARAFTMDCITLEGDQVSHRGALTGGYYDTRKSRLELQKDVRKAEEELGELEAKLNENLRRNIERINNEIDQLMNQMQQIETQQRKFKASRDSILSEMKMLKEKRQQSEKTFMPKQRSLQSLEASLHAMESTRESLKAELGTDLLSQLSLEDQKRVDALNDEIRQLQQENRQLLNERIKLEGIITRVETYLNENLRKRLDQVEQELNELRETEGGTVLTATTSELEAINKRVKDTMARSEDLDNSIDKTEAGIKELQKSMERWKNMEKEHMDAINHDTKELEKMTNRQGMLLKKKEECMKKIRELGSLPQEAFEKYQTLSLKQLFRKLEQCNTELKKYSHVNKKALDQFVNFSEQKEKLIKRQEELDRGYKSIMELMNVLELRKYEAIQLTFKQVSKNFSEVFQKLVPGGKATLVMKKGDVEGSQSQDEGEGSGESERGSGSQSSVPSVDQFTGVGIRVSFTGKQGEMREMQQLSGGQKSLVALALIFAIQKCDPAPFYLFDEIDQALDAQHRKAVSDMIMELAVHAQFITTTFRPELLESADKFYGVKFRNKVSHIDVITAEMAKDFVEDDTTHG

Row | Target | log2 fold change (erlotinib) | log2 fold change [1] | log2 fold change [2] | log2 fold change [3] | log2 fold change [4] | log2 fold change [5] | log2 fold change [6] | log2 fold change [7] | log2 fold change [8] | log2 fold change (IRAK-1-4 Inhibitor I)
1 | STARD3 isoform 3 (UniProt Q14849) | -0.014 | 0.104 | -0.022 | -0.085 | -0.078 | -0.003 | 0.107 | -0.085 | 0.133 | 0.047
2 | STK26 (UniProt Q9P289) | 0.008 | -0.007 | -0.005 | -0.009 | 0.002 | -0.002 | 0.06 | 0.03 | -0.011 | -0.018
3 | SHC1 isoform 6 (UniProt P29353) | 0.029 | -0.024 | 0.05 | 0.035 | 0.04 | 0.011 | -0.043 | -0.005 | 0.001 | 0.012
4 | SMARCAD1 isoform 2 (UniProt Q9H4L7) | 0 | 0.022 | -0.039 | 0.023 | -0.019 | 0.041 | -0.052 | -0.051 | 0.003 | -0.006
5 | SRPK1 (UniProt Q96SB4) | 0.015 | -0.04 | 0.121 | 0.016 | 0.003 | 0.05 | 0.017 | -0.01 | 0.007 | 0.019
6 | SMC6 (UniProt Q96SB8) | 0.02 | 0.038 | -0.03 | -0.002 | -0.009 | 0.019 | -0.055 | -0.031 | 0.03 | 0.01
7 | SF3B6 (UniProt Q9Y3B4) | 0.011 | 0.047 | 0 | 0.001 | 0.043 | 0.034 | 0.044 | 0.004 | -0.034 | -0.024
8 | SSB (UniProt P05455) | -0.008 | 0.007 | -0.014 | -0.025 | -0.009 | 0.001 | -0.015 | 0.013 | 0.002 | -0.011
9 | STK4 (UniProt Q13043) | -0.013 | -0.15 | -0.033 | -0.061 | -0.008 | -0.009 | 0.165 | 0.187 | 0.053 | 0.018
10 | SFN (UniProt P31947) | 0.013 | -0.239 | -0.006 | -0.053 | -0.002 | -0.004 | 0.025 | 0.012 | -0.064 | -0.03
11 | SNAP23 (UniProt O00161) | -0.01 | 0.037 | -0.025 | 0.047 | 0.02 | 0.039 | 0.022 | 0.018 | 0.03 | 0.038
12 | SORBS3 (UniProt O60504) | -0.01 | 0.028 | 0.021 | 0.018 | -0.054 | -0.092 | 0.057 | 0.09 | 0.129 | 0.088
13 | SMG7 (UniProt Q92540) | 0.007 | -0.03 | -0.022 | -0.058 | -0.066 | -0.047 | -0.032 | -0.077 | -0.01 | -0.011
14 | TARDBP (UniProt Q13148) | -0.017 | -0.092 | 0.018 | 0.004 | 0.09 | -0.133 | -0.036 | -0.065 | 0.032 | 0.048
15 | STIM1 (UniProt Q13586) | -0.037 | 0.089 | -0.014 | 0.021 | 0.001 | -0.016 | -0.059 | -0.009 | 0.005 | -0.01
16 | SLU7 (UniProt O95391) | -0.02 | -0.086 | -0.021 | 0.09 | -0.026 | 0.021 | 0.036 | -0.096 | -0.041 | -0.07
17 | SMARCA4 (UniProt P51532) | -0.01 | -0.018 | -0.021 | 0.011 | -0.001 | -0.003 | -0.017 | -0.003 | -0.024 | -0.025
18 | SLC19A1 (UniProt P41440) | -0.032 | -0.024 | 0.049 | -0.04 | -0.025 | -0.001 | -0.017 | -0.023 | 0.023 | 0.033
19 | STAU1 (UniProt O95793) | 0.02 | -0.001 | -0.032 | 0.002 | -0.016 | -0.08 | -0.007 | -0.018 | -0.003 | 0.055
20 | SHCBP1 (UniProt Q8NEM2) | 0.034 | 0.01 | -0.035 | -0.023 | 0.007 | 0.032 | 0.005 | 0.014 | -0.014 | 0.018
21 | STK36 (UniProt Q9NRP7) | 0.114 | -0.06 | 0.251 | -0.199 | -0.169 | -0.075 | -0.241 | -0.049 | 0.185 | 0.205
22 | SMC3 (UniProt Q9UQE7) | -0.01 | 0.018 | -0.004 | 0.018 | -0.013 | 0.002 | 0.023 | -0.007 | -0.016 | -0.009
23 | SLC39A11 (UniProt Q8N1S5) | -0.093 | 0.116 | -0.047 | -0.139 | -0.071 | 0.05 | 0.062 | 0.385 (active) | 0.058 | -0.053
24 | SOAT1 (UniProt P35610) | 0.06 | -0.007 | -0.042 | 0 | -0.048 | 0.056 | -0.058 | -0.056 | -0.019 | 0
25 | SLC25A25 isoform 3 (UniProt Q6KCM7) | -0.029 | 0.054 | -0.038 | 0.039 | -0.003 | -0.027 | 0.01 | 0.011 | -0.026 | -0.041
26 | SNUPN (UniProt O95149) | -0.048 | -0.116 | 0.3 | 0.024 | 0.035 | 0.069 | 0.009 | 0.02 | -0.039 | -0.001
27 | SMN1 (UniProt Q16637) | 0.038 | 0.009 | 0.042 | -0.075 | -0.055 | 0.096 | -0.068 | -0.046 | -0.104 | 0.02
